Test results from the supplement of paper PMC6555819.

How the values were obtained:
Experiment in all cases: PBM binding z-score (relative to random genomic background probes); higher = stronger binding; sequences stand for … in GC…GCGATTGACAGCGTAGAATGAAGG
[1] = test system: FXR:RXRa (NR concentration 270 nM, RXRa partner concentration 90 nM)
In short: (§1)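 On custom Agilent 4×180K arrays, double-stranded probes with 34-nt variable regions carried direct-repeat seeds, single-nucleotide variants, half-site ablations or random human genomic background. Ligand-free nuclear receptor dimers were applied for 1 h, and binding was read with antibodies against each partner (one per run). Binding z-scores come from regression-normalized fluorescence, with the random background probes as reference.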

[2] = test system: LXRa:RXRa (NR concentration 270 nM, RXRa partner concentration 90 nM)
In short: as §1

[3] = test system: LXRa homodimer (NR concentration 270 nM)
In short: as §1

[4] = test system: LXRb:RXRa (NR concentration 270 nM, RXRa partner concentration 90 nM)
In short: as §1

[5] = test system: LXRb homodimer (NR concentration 270 nM)
In short: as §1

[6] = test system: PPARa:RXRa (NR concentration 270 nM, RXRa partner concentration 90 nM)
In short: as §1

[7] = test system: PPARg:RXRa (NR concentration 180 nM, RXRa partner concentration 90 nM)
In short: as §1

[8] = test system: PPARg:RXRa 270nM:90nM, anti-RXR (NR concentration 270 nM, RXRa partner concentration 90 nM)
In short: as §1

[9] = test system: PPARg:RXRa 30nM:10nM, anti-RXR (NR concentration 30 nM, RXRa partner concentration 10 nM)
In short: as §1

[10] = test system: PPARg:RXRa 90nM:30nM, anti-RXR (NR concentration 90 nM, RXRa partner concentration 30 nM)
In short: as §1

[11] = test system: PPARg:RXRa DBDmut IVT, anti-RXR (DBD mutation: RXRa K156A/R161A, NR concentration 270 nM, RXRa partner concentration 90 nM)
In short: as §1

[12] = test system: PPARg:RXRa IVT, anti-PPARg (NR concentration 270 nM, RXRa partner concentration 90 nM)
In short: as §1

[13] = test system: PPARg DBDmut:RXRa IVT, anti-PPARg (DBD mutation: PPARg1 K132A/R137A, NR concentration 270 nM, RXRa partner concentration 90 nM)
In short: as §1

[14] = test system: PPARg DBDmut IVT, anti-PPARg (DBD mutation: PPARg1 K132A/R137A, NR concentration 270 nM)
In short: as §1

[15] = test system: PPARg homodimer (NR concentration 180 nM)
In short: as §1

[16] = test system: PXR:RXRa (NR concentration 270 nM, RXRa partner concentration 90 nM)
In short: as §1

[17] = test system: PXR homodimer (NR concentration 270 nM)
In short: as §1

[18] = test system: RARa:RXR (NR concentration 270 nM, RXRa partner concentration 90 nM)
In short: as §1

[19] = test system: RARa homodimer (NR concentration 270 nM)
In short: as §1

[20] = test system: RARb:RXRa (NR concentration 270 nM, RXRa partner concentration 90 nM)
In short: as §1

Sequence	PBM binding z-score [1]	PBM binding z-score [2]	PBM binding z-score [3]	PBM binding z-score [4]	PBM binding z-score [5]	PBM binding z-score [6]	PBM binding z-score [7]	PBM binding z-score [8]	PBM binding z-score [9]	PBM binding z-score [10]	PBM binding z-score [11]	PBM binding z-score [12]	PBM binding z-score [13]	PBM binding z-score [14]	PBM binding z-score [15]	PBM binding z-score [16]	PBM binding z-score [17]	PBM binding z-score [18]	PBM binding z-score [19]	PBM binding z-score [20]
ATCTCTAGGTAAAAGTTCTGTGAATCCCGAGGAT	0.0905	0.216	0.111	-0.143	0.463	1.52	2.62	3.93	2.04	4.05	2.32	1.91	1.22	1.71	1.06	0.0852	0.034	-0.0223	0.566	0.232
AGAATGAGGATATACGTAGATCAGGGAAGAAAGT	-0.224	-0.666	-0.354	-0.479	-0.429	-0.509	0.977	-0.177	0.217	-0.000713	-0.138	-0.218	0.0706	0.805	0.0264	-0.403	-0.147	-0.363	0.32	-0.448
ACTATTAGTTGCGACGAGGGCAACCGATAGGTTG	0.025	-0.176	-0.51	-0.131	-0.0376	0.201	0.576	0.00262	-0.168	0.0381	-0.375	0.286	0.385	0.517	0.166	0.401	-0.0266	0.277	0.0553	0.852
GCTAGCAGGCCATTTGGGTCCCTCAATGACGGGC	-0.228	-0.686	-0.879	-1.21	-1.22	-0.512	-0.133	-0.261	-0.743	-0.708	-0.0266	-0.343	-1.53	-1.41	-1.41	-0.687	-1.15	-0.731	-1.25	-0.116
CCTACTGGACCATCAGGTCATTGATATCAACGTT	1.87	1.86	2.81	2.53	1.02	2.43	1.14	1.97	0.798	1.68	2.13	2.58	0.468	0.568	2.23	2.09	1.45	2.25	1.47	1.97
GATACAGGGTCAGCTAGGGGCCAGAGTATGGAAA	5.14	2.64	-0.494	2.7	-0.084	4.79	3.88	3.46	0.617	1.94	1.75	2.41	-0.163	-0.667	3.15	2.94	-0.0214	4.97	0.262	4.22
TAGCCTAGGTCAGATCGGGCCAGTAAACGCTATA	2.02	1.16	-0.524	0.637	-0.2	1.5	0.341	0.516	-0.817	-0.377	0.412	1.24	-0.563	-0.294	-0.374	1.12	-0.666	0.814	-1.71	2.85
ATCGAAAGGTCGACGGTGAGTATACCCACCCGAA	4.38	3.44	0.131	2.47	0.548	4.12	2.45	3.09	1.17	2.63	-0.188	1.6	0.9	0.777	1.58	2.43	-0.256	3.22	0.352	3.8
ATCTCTGGGTAAAAGTTCAGTGAATCCCGAGGAT	0.844	1.38	1.37	1.04	1.4	4.12	7.38	7.77	6.93	9.04	1.87	3.69	1.17	1.44	1.47	2.03	1.5	1.97	0.896	2.59
GATACAGGGTCTAGGCCAGAGTACGCGTATTGAT	-0.772	-0.631	-0.516	-0.894	-1.47	-0.516	0.629	0.0439	-0.269	-0.108	-0.37	0.257	-1.76	-0.427	-0.543	-0.687	-0.433	-0.694	-0.222	0.0286
CGTCCAAGGTCAGCAGGTCAGTGCAAGCGACGTG	5.87	3.79	0.73	2.8	-0.131	4.86	4.09	4.53	1.16	2.98	3.15	3.71	-0.109	-0.869	3.88	3.68	0.651	4.87	0.357	5.27
